We go through 20 compounds from ChEMBL document CHEMBL3988442, “University of Dundee, Small-Polar-MMV Screening Library” (2021).

The target in this experiment is T1, Arginase-2, mitochondrial (Homo sapiens) (UniProt P78540).
T1 sequence (whole entry): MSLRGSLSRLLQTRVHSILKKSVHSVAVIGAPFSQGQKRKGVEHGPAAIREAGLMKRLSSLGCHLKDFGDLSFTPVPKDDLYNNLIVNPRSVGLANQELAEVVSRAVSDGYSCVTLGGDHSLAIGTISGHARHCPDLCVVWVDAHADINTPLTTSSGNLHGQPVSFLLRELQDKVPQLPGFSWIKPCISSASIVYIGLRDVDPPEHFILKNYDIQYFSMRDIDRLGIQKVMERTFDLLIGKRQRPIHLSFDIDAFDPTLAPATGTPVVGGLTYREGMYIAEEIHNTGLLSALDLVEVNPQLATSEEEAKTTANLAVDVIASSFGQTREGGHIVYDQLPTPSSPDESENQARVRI
Briefly: in vitro enzyme assay to detect the production of urea directly proportional to the activity of Arginase II. The format is functional. Set-up: scale not given: in the data most compounds retested in dose-response had high values. The conditions noted are these: 30 µM.
Take `O=C(COC1CCCC1)N1CCCC1c1noc(C2CC2)n1` (stereo not given): the Percent Effect turned out to be 5.95%. For `CCn1c(NCc2ccc(OC)cc2)nc2c(C)nn(C)c2c1=O`, the Percent Effect was -4.87%.

Turning to `CN(C)C(=O)CN1CCCC(c2cncc(-c3cccc(Cl)c3)n2)C1` (stereo not given), the Percent Effect stood at 1.62%. `OC(CN(Cc1ccccc1)Cc1ccon1)c1cccs1` (stereo not given): the Percent Effect was 8.11%. Consider `COC(=O)CCNC(=O)c1cc(Br)c2c(c1)OCCO2`, for which the Percent Effect turned out to be 5.95%.

As for `Cc1nn(CCO)c(C)c1CNC1CCCCc2ccccc21` (stereo not given), the Percent Effect is 3.78%. As for `c1ccc(OC2COC3(CCN(Cc4ccccn4)CC3)C2)cc1` (stereo not given), the Percent Effect worked out at 0.54%.

Regarding `CC(C)CN1CCC(NC(=O)c2ccc(F)cc2F)CC1`, the Percent Effect was 7.03%. Regarding `COc1cc(C2SC(C)=Nc3c2c(=O)[nH]n3C2CCCC2)ccc1O` (stereo not given), the Percent Effect came out at 3.78%.

As to `NC(=O)CN1CCC(c2cncc(-c3cccc(Cl)c3)n2)CC1`, the Percent Effect is 2.7%. Regarding `CNC(=O)[C@H]1C[C@@H]2CN(C(=O)c3occc3C)C[C@@H]2N1S(C)(=O)=O`, the Percent Effect was found to be 2.7%.

With `CN1[C@H]2CC[C@@H]1CN(C(=O)CCc1csc(N)n1)CC2`, the Percent Effect came out at 3.78%. Regarding `Cc1noc(CNC(=O)N2CCN(c3nc(C)c(C)s3)CC2)n1`, the Percent Effect turned out to be 5.95%. Regarding `CCn1c(NCc2cccnc2)nc2c(C)nn(C)c2c1=O`, the Percent Effect stood at 3.78%. As for `OC(CN(Cc1ccccc1)Cc1cccnc1)c1cccs1` (stereo not given), the figure is -5.95%. Consider `Cn1cc(CC2CCN(C(=O)NCc3csc(C4CC4)n3)C2)cn1` (stereo not given), for which the Percent Effect is 7.03%. In the case of `CN(C)c1ccc(NC(=O)C2CN(Cc3ccccc3)CCO2)cn1` (stereo not given), the Percent Effect is 10.3%. On to `OC(CN(Cc1ccccc1)Cc1ccccn1)c1cccs1` (stereo not given), for which the Percent Effect worked out at 11.3%. As for `O=C(NCc1ccncc1)N(Cc1ccc(F)cc1F)C1CC1`, the Percent Effect is 3.78%. On to `OC(COc1ccccc1)CN1CCN(c2nccs2)CC1` (stereo not given), for which the Percent Effect came out at 4.87%.
